Calls of active or inactive are those of the source. Unless noted, the rule behind the calls is not given here.
Assays:
[1] = HepG2 liver cancer cell viability effects, profiling panel, resazurin fluorescence, 24 h, PK04 Diversity Set (AID 1172); conditions: higher = more signal
[2] = basal S. cerevisiae growth modulation, no modifier, primary screen, OD600, strain BY4716, 24 h, basal condition (AID 1173); conditions: OD600, 24 h, higher = more signal, called active from +8 up or from −8 down
[3] = MM1S myeloma cell viability, profiling panel, resazurin fluorescence, basal, 24 h, PK04 Diversity Set (AID 1174); conditions: higher = more signal, called active from +8 up or from −8 down;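 note: MM1S multiple myeloma cell line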
[4] = target: Dihydroorotate dehydrogenase (quinone), mitochondrial (Plasmodium falciparum (isolate 3D7)) (UniProt Q08210); assay: PfDHODH enzyme inhibitors, primary screen, biochemical, C-terminal His tag, absorbance 600 nm (AID 1175); conditions: DCIP absorbance 600 nm, higher = more signal, called active from +8 up or from −8 down;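 note: recombinant parasite enzyme with a five histidine tag at its C terminus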
[5] = P. aeruginosa biofilm formation inhibitors, primary screen, strain PAO1, LB-PBS medium, absorbance 600 nm (AID 1176); conditions: P. aeruginosa PAO1 growth/biofilm, A600, 12 h; higher = more signal
[6] = S. cerevisiae RM11-1a growth modifiers, primary screen, strain RM11-1a, OD600, basal, 24 h (AID 1177); conditions: OD600, 24 h, higher = more signal, called active from +8 up or from −8 down;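 note: cultures grown under basal conditions with no added stressor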
[7] = E. coli acrAB mutant growth effects, primary screen, E. coli filamentation inducers, strain DRC39, OD650, 24 h (AID 1178); conditions: higher = more signal, called active from +8 up or from −8 down;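 note: growth measured as culture turbidity by optical density at 650 nm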
[8] = E. coli acrAB mutant growth effects, primary screen, E. coli filamentation inducers, strain DRC39, OD650, 48 h (AID 1179);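 note: screen aims at cell division blockers that make cells filament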; conditions: E. coli DRC39 delta-acrAB growth, higher = more signal, called active from +8 up or from −8 down
[9] = RPMI8226 myeloma cell viability, profiling panel, resazurin fluorescence, basal, 24 h, PK04 Diversity Set (AID 1180); conditions: higher = more signal;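 note: RPMI8826 multiple myeloma cell line at 5000 cells per well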
[10] = target: E3 ubiquitin-protein ligase XIAP (Homo sapiens) (UniProt P98170); assay: XIAP binders, primary screen, biophysical, small-molecule microarray, fluorescence 635 nm (AID 1181); conditions: small-molecule microarray binding, higher = more signal;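 note: score merges 667 nm emission and signal to noise over triplicate slides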
[11] = test system: XIP peptide (Xip251-270) binding; assay: small-molecule binders of XIP peptide, primary screen, biochemical, small-molecule microarray, fluorescence 635/667 nm, 0.1 µg/mL protein (AID 1182); conditions: fluorescent protein binding, 635 nm, higher = more signal, called active from +8 up or from −8 down
XIP peptide (Xip251-270) = assay: small-molecule binders of XIP peptide, primary screen, biochemical, small-molecule microarray, fluorescence 635/667 nm, 0.5 µg/mL protein (AID 1183); conditions: small-molecule microarray binding, fluorescence 635 nm; higher = more signal
[12] = Plasmodium falciparum growth inhibition, primary screen, strain 3D7, DAPI fluorescence, 100 nL (AID 1184);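 note: parasites grown inside human red blood cells in medium with human serum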; conditions: P. falciparum 3D7 growth, 3 d, higher = more signal
[13] = target: Homeobox protein Hox-A13 (Mus musculus) (UniProt Q62424); assay: inhibitors of HoxA13-DNA binding, primary screen, biochemical, fluorescence polarization, labeled oligonucleotide (AID 1185); conditions: 15 min, higher = more signal, called active from +8 up or from −8 down
[14] = inhibitors of hydroxyurea-induced Chk1 phosphorylation, primary screen, imaging, HeLa, phospho-Chk1 antibody, percent positive cells (AID 1186); conditions: hydroxyurea-induced phospho-Chk1 immunofluorescence imaging, higher = more signal
[15] = inhibitors of hydroxyurea-induced Chk1 phosphorylation, primary screen, imaging, HeLa, phospho-Chk1 nuclear intensity (AID 1187); conditions: hydroxyurea-induced phospho-Chk1 immunofluorescence imaging, higher = more signal

Homeobox protein Hox-A13 (Mus musculus), sequence (Q62424 whole entry, looked up): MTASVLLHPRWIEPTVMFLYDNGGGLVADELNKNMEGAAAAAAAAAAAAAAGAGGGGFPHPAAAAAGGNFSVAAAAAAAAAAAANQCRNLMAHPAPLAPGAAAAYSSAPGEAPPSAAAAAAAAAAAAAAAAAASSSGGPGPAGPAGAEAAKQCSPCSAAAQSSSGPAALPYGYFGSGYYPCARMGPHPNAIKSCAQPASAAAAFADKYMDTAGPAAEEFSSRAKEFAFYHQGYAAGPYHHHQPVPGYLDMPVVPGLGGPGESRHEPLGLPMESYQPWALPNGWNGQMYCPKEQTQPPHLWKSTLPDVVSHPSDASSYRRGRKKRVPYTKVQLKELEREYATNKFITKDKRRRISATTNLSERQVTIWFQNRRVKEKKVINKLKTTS
E3 ubiquitin-protein ligase XIAP (Homo sapiens), sequence (P98170 whole entry, looked up): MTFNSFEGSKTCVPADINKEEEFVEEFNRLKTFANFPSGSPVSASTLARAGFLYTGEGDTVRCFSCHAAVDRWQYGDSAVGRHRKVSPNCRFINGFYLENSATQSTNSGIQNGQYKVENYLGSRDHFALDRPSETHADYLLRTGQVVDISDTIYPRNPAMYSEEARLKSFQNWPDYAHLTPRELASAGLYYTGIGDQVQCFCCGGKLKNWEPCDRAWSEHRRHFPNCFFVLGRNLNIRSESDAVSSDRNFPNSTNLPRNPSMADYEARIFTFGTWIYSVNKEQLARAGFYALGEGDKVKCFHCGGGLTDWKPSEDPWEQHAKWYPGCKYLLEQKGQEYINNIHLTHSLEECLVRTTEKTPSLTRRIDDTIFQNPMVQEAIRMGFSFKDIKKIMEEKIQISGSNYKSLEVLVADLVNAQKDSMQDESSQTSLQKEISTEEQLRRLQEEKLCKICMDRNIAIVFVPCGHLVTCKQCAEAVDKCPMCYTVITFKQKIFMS
Dihydroorotate dehydrogenase (quinone), mitochondrial (Plasmodium falciparum (isolate 3D7)), sequence (Q08210 whole entry, looked up): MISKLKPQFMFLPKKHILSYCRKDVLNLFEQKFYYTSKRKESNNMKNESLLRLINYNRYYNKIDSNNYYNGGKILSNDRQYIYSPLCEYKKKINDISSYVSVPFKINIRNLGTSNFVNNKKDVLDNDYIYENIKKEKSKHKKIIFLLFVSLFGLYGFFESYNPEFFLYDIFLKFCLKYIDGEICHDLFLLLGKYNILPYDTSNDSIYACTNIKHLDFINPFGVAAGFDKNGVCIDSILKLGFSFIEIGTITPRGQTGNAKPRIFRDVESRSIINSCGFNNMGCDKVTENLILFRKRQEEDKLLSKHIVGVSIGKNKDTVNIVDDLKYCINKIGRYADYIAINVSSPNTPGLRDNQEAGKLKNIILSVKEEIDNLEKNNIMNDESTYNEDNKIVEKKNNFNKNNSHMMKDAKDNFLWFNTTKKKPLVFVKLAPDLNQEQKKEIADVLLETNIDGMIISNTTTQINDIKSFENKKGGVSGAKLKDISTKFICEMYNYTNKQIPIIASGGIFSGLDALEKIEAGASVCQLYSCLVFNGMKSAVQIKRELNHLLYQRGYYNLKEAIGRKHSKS

| Structure (SMILES) | z-score [1] | z-score [2] | z-score [3] | composite z-score [4] | z-score [5] | z-score [6] | z-score [7] | z-score [8] | z-score [9] | composite z-score [10] | composite z-score [11] | composite z-score (XIP peptide (Xip251-270)) | z-score [12] | z-score [13] | z-score [14] | z-score [15] |
| --- | --- | --- | --- | --- | --- | --- | --- | --- | --- | --- | --- | --- | --- | --- | --- | --- |
| COc1ccc([Si](C)(C)[C@@H]2[C@@H](CC(=O)N(CCO)Cc3ccccc3)O[C@]3(C(=O)N(Cc4ccc(N5C(=O)c6cccc7cccc5c67)cc4)c4ccccc43)[C@H]2C)cc1 | -1.17 | 1.21 (inactive) | -1.48 (inactive) | -0.992 (inactive) | 1.56 (inactive) | 2.5 (inactive) | 0.302 (inactive) | -0.22 (inactive) | -1.85 | 0.237 | 1.28 (inactive) | 0.577 | -1.17 | -1.19 (inactive) | 0.398 (inactive) | -0.601 (inactive) |
| COc1ccc(C(O)C2C=CC3C(=O)N(C)C(=O)C3N2N(c2ccccc2)c2ccccc2)cc1 (stereo not given) | -0.326 | 0.405 (inactive) | -1.61 (inactive) | -0.472 (inactive) | 0.971 (inactive) | 0.279 (inactive) | -0.41 (inactive) | 0.0882 (inactive) | -1.29 | -0.0772 | 0.195 (inactive) | 0.512 | -0.459 | -6.57 (inactive) | 0.45 (inactive) | -0.508 (inactive) |
| NC(=O)N1C(=O)C2C(C1=O)C1C=C(CCCO)C2C(c2ccc(CN3CCCC3)cc2)N1Cc1sc2ccccc2c1Cl (stereo not given) | -0.968 | -2.06 (inactive) | -1.29 (inactive) | 0.574 (inactive) | 0.0721 (inactive) | -0.243 (inactive) | -0.291 (inactive) | -0.693 (inactive) | -1.04 | -0.167 | -0.211 (inactive) | 0.245 | -0.44 | -4.57 (inactive) | 0.252 (inactive) | 0.175 (inactive) |
| C=CCC(OC(C)=O)[C@@H]1[C@@H](N(Cc2cccc3ccccc23)C(=O)c2ccc(-c3ccccc3)cc2)c2cc(OCCCO)ccc2N1C(=O)Cc1ccc2ccccc2c1 (stereo not given in full) | 0.236 | 0.716 (inactive) | 0.331 (inactive) | -0.0628 (inactive) | 0.444 (inactive) | -0.368 (inactive) | -0.416 (inactive) | -0.236 (inactive) | 0.193 | -0.179 | -0.419 (inactive) | -0.347 | 0.0788 | -0.896 (inactive) | 0.547 (inactive) | 0.582 (inactive) |
| OCCCC1=CC(c2ccc(CN3CCCC3)cc2)N(Cc2cccc(OC(F)(F)F)c2)CC1 (stereo not given) | -2.32 | -5.01 (inactive) | -6.82 (inactive) | -1.2 (inactive) | 0.318 (inactive) | 0.195 (inactive) | -1 (inactive) | -1.83 (inactive) | -5.61 | 0.215 | -0.113 (inactive) | -0.504 | -2.86 | -3.15 (inactive) | 0.86 (inactive) | 1.51 (inactive) |
| C[N+](C)(C)CCCCNC(=O)[C@H]1C[C@H]2C(=O)N[C@@H](Cc3ccccc3)C(=O)N2[C@H]1c1cccc(OCCO)c1 | -3.26 | 1.07 (inactive) | -0.476 (inactive) | -30.8 (active) | 0.544 (inactive) | 0.103 (inactive) | 0.548 (inactive) | 0.779 (inactive) | -0.863 | 0.459 | 0.875 (inactive) | 0.696 | -0.352 | -3.44 (inactive) | 0.88 (inactive) | 0.461 (inactive) |
| COC(=O)[C@@]1(Cc2ccc(OC)cc2)[C@H]2c3cc(C(=O)N4CCCC4)n(Cc4ccc(C(F)(F)F)nc4)c3C[C@H]2CN1C(=O)c1ccccc1 | -0.35 | 1.37 (inactive) | -1.07 (inactive) | -0.77 (inactive) | 1.08 (inactive) | -0.809 (inactive) | -0.886 (inactive) | -0.71 (inactive) | -2.32 | -0.02 | 0.143 (inactive) | -0.39 | -1.5 | -5.12 (inactive) | 0.664 (inactive) | 0.712 (inactive) |
| NC(=O)NCC#Cc1ccc2c(c1)[C@]1(C(=O)N2)[C@H](c2ccc(OCCO)cc2)N2[C@H](c3ccccc3)[C@H](c3ccccc3)OC(=O)[C@H]2[C@@H]1C(=O)NC[C@H](O)c1ccccc1 | 1.12 | 1.63 (inactive) | 0.473 (inactive) | -0.256 (inactive) | 0.489 (inactive) | 2.58 (inactive) | 0.826 (inactive) | 0.107 (inactive) | 1.29 | 0.0697 | -0.133 (inactive) | 0.594 | -0.833 | -3.2 (inactive) | -0.261 (inactive) | -0.572 (inactive) |
| O=C1C[C@@](C(=O)NC2CC2)(c2ccc([N+](=O)[O-])cc2)[C@@H](c2ccc(CO)cc2)N1C1CCCCC1 | 0.363 | -1.44 (inactive) | 1.23 (inactive) | -6.96 (inactive) | 1.46 (inactive) | -2.37 (inactive) | 0.0991 (inactive) | -0.0005 (inactive) | 1.48 | -0.0574 | 1.19 (inactive) | 0.662 | -1.39 | -3.19 (inactive) | -0.544 (inactive) | -0.979 (inactive) |
| COC(=O)C[C@H]1O[C@@]2(C[C@@H]1[Si](C)(C)C)C(=O)N(C)c1ccccc12 | 0.791 | -3.71 (inactive) | 1.41 (inactive) | -0.655 (inactive) | 0.826 (inactive) | -3.42 (inactive) | 2.3 (inactive) | 0.92 (inactive) | 0.904 | -0.0966 | -0.227 (inactive) | -0.186 | 0.357 | -0.91 (inactive) | -0.597 (inactive) | -0.0422 (inactive) |
| CC1=C([C@H](O)CCc2ccccc2)[C@H](CO)n2c(=O)n(-c3ccccc3)c(=O)n2C1 | 0.331 | -2.79 (inactive) | 0.199 (inactive) | -1.34 (inactive) | 0.589 (inactive) | -1.97 (inactive) | 1.19 (inactive) | 1.35 (inactive) | 0.12 | -0.237 | -0.611 (inactive) | 0.754 | 0.0483 | -2.24 (inactive) | -0.773 (inactive) | -0.906 (inactive) |
| C=CC[C@@]1(C(=O)OC)N=C(c2ccc(OCCCO)cc2)O[C@@H]1c1ccccc1N=[N+]=[N-] | -0.0361 | -1.28 (inactive) | -0.768 (inactive) | 1.09 (inactive) | -0.043 (inactive) | 1.72 (inactive) | 0.906 (inactive) | -1.05 (inactive) | -0.937 | 0.0142 | 0.741 (inactive) | 0.852 | -2.27 | -3.81 (inactive) | -0.312 (inactive) | 0.0948 (inactive) |
| COc1ccc(C(O)C2C=CC3C(=O)N(c4ccccc4)C(=O)C3N2Nc2ccc(C#N)cc2)cc1OCc1ccccc1 (stereo not given) | -1.74 | 0.0151 (inactive) | -0.829 (inactive) | 0.94 (inactive) | 1.45 (inactive) | -0.396 (inactive) | -0.933 (inactive) | -0.0725 (inactive) | -0.756 | 0.44 | 0.496 (inactive) | 0.556 | -0.474 | 0.712 (inactive) | -0.405 (inactive) | -0.669 (inactive) |
| COC(=O)[C@@]1(Cc2ccccc2)[C@H]2c3cc(C(=O)N(C)C)n(Cc4ccc(C(F)(F)F)nc4)c3C[C@H]2CN1C(=O)c1ccccc1 | -0.634 | 2.47 (inactive) | -1.11 (inactive) | -0.125 (inactive) | 0.563 (inactive) | 1.02 (inactive) | -0.46 (inactive) | 0.03 (inactive) | -0.693 | -0.242 | 0.119 (inactive) | 0.337 | -1.24 | -3.46 (inactive) | 0.296 (inactive) | 0.0603 (inactive) |
| CC(=O)NCCCC[C@@H]1NC(=O)[C@H]2C[C@@H](C(=O)NCCCCCCNC(=O)CS)[C@@H](c3cccc(OCCO)c3)N2C1=O | -0.0625 | 0.535 (inactive) | -0.469 (inactive) | 0.929 (inactive) | 0.339 (inactive) | 1.05 (inactive) | 0.0843 (inactive) | -0.264 (inactive) | -0.737 | 0.0593 | 2.82 (inactive) | 0.349 | 0.287 | -4.38 (inactive) | 0.0478 (inactive) | 1.23 (inactive) |

— PubChem BioAssay
